A short description of test [1]: qHTS assay to identify small molecule agonists of the estrogen receptor alpha (ER-alpha) signaling pathway in the presence of an antagonist - cell viability counter screen (AID 1259386). Further: series mostly up to about 92 µM; nearly all actives have a fitted effect of over 30% in size. The method, boiled down: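 Read-out: CellTiter-Fluor fluorescence after 1hr reagent incubation, measured in the same wells as the luciferase readout. VM7Luc4E2 cells were exposed to 15 compound concentrations with 10.0nM ICI-182,780 for 22hr at 37C.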
(Quantitative high-throughput screening tests each substance at several concentrations.)

In test [2] the target is Progesterone receptor (Homo sapiens) (UniProt P06401). In words: qHTS assay to identify small molecule agonists of the progesterone receptor (PR) signaling pathway (AID 1346784; calls by dose curve; further: nearly all actives have a fitted effect of over 30% in size). The method, boiled down: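 Reporter assay, GripTite PR-UAS-bla HEK 293T cells: 16 hr exposure to DMSO-dissolved compounds at 37C, 5% CO2, in steroid-depleted (2% charcoal-stripped FBS) medium; beta-lactamase measured by FRET fluorescence.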
Sequence of Progesterone receptor (Homo sapiens) (P06401 whole entry, looked up): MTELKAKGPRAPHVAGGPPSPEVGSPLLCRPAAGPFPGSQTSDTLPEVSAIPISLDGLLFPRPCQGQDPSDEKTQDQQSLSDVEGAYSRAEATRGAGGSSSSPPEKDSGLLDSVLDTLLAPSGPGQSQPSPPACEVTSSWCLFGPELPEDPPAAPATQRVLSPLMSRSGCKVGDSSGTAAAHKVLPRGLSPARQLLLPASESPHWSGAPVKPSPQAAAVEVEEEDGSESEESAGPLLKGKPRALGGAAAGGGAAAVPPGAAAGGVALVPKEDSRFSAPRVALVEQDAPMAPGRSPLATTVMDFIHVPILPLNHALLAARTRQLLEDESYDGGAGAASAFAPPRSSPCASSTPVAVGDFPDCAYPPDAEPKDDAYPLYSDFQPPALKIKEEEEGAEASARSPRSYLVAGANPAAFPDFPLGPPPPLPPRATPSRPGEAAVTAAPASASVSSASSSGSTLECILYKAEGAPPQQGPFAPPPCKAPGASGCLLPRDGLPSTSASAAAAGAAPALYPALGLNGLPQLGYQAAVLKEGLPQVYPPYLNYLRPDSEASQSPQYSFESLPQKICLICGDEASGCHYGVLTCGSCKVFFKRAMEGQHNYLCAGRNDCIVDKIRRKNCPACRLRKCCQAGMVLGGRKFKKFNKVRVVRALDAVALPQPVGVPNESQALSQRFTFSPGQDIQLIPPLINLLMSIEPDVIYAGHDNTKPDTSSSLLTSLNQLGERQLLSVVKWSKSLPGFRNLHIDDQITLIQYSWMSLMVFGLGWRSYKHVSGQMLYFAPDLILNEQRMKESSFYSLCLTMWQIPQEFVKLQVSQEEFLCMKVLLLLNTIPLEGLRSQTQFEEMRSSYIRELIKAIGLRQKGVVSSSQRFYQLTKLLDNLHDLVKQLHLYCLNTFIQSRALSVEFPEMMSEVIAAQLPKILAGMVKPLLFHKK

Test [3] has the same target. As to the kind of experiment: qHTS assay to identify small molecule antagonists of the progesterone receptor (PR) signaling pathway (AID 1346795; active means well fitted inhibition curve with a large enough effect in the signal ratio in the repeat runs, not every such curve was filed as active; the % refers to the signal ratio; further: potency means the concentration at half of the fitted maximal effect). The gist of the method: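 Stimulus R5020 at 1 nM final; cells HEK293T PR-UAS-bla; medium with 2% charcoal-stripped FBS; compound exposure 16 hr at 37C, 5% CO2; detection by FRET beta-lactamase substrate, 2 hr, room temperature.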

The nature of test [4]: qHTS assay to identify small molecule antagonists of the progesterone receptor (PR) signaling pathway - cell viability counter screen (AID 1346798). Further: series mostly up to about 92 µM; nearly all actives have a fitted effect of over 50% in size. The gist of the method:
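In the same plates used for the beta-lactamase readout, cell viability of compound- and R5020-treated PR-UAS-bla HEK293T cells (16 hr, 37C) was assessed by CellTiter-Glo luminescence.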

Test [5] is described as follows: qHTS assay to identify small molecule agonists of the progesterone receptor (PR) signaling pathway - cell viability counter screen (AID 1346799; calls by dose curve; further: nearly all actives have a fitted effect of over 45% in size). The gist of the method: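 Multiplexed viability read: CellTiter-Glo luminescence, 30 min RT, following LiveBLAzer FRET measurement on PR-UAS-bla HEK293T cells exposed to compounds 16 hr.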
The nature of test [6]: qHTS assay to identify small molecule antagonists of the TGF-beta/Smad signaling pathway - cell viability counter screen (AID 1346824). Further: nearly all actives have a fitted effect of over 50% in size. The method, boiled down: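 Cytotoxicity counter-screen run in the same wells as the beta-lactamase Smad reporter read: CellTiter-Glo luminescence after 30 min at room temperature. HEK 293T SBE-bla cells had 5 hr compound exposure at 37 C with TGF-beta1 (0.25 ng/mL stock).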

Test [7] is described as follows: qHTS assay to identify small molecule agonists of the TGF-beta/Smad signaling pathway - cell viability counter screen (AID 1346829). Further: top concentration of the series differs between compounds; nearly all actives have a fitted effect of over 45% in size. The gist of the method:
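CellTiter-Glo luminescence readout; SBE-bla HEK 293T cells, overnight plating, compound 5 hr at 37 C/5% CO2, then bla substrate 2 hr RT, then CellTiter-Glo 30 min RT.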

Test [8] is described as follows: qHTS assay to identify small molecule agonists of the TGF-beta/Smad signaling pathway (AID 1346859; active means well fitted activation curve with a large enough effect in the signal ratio in the repeat runs, not every such curve was filed as active; the % refers to the signal ratio; further: series mostly up to about 77 µM). The gist of the method:
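Screening used HEK 293T SBE-bla cells at 4,000/well. Test agents: 5 hr, 37 C. Detection: FRET substrate, 2 hr RT, then excitation 405 nm with emissions at 460 and 530 nm.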

Test [9] addresses Thyrotropin-releasing hormone receptor (Homo sapiens) (UniProt P34981). As to the kind of experiment: qHTS assay to identify small molecule antagonists of the thyrotropin-releasing hormone receptor (TRHR) signaling pathway (AID 1346877; active means well fitted inhibition curve with a large enough effect in the repeat runs, not every such curve was filed as active; further: series mostly up to about 51 µM). The method, boiled down:
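HEK293/TRHR cells, 18 h, 37 °C; Ca2+ dye 2 h; cpd 5 min RT; TRH 1 nM final; fluorescence read 3 min, 1 s intervals; 15 concs, triplicate.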

Test [10] has the same target. As to the kind of experiment: qHTS assay to identify small molecule agonists of the thyrotropin-releasing hormone receptor (TRHR) signaling pathway (AID 1346891; calls by dose curve; further: series mostly up to about 58 µM). The gist of the method: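 Readout was intracellular calcium fluorescence in TRHR-Hek293 cells. Cells were incubated 18 h, dye-loaded 2 h at 37 °C, and treated with compound in agonist mode.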
Test [11] in a line: Human pregnane X receptor (PXR) small molecule agonists, qHTS cell viability counter screen (AID 1346977). Further: nearly all actives have a fitted effect of over 50% in size. The method, boiled down:
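In each well, the PXR reporter HepG2 line was checked for viability: CellTiter-Fluor reagent added 23hr post-dosing, fluorescence read after 1hr incubation at 37C.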

Test [12] is described as follows: Caspase-3/7 induction in HepG2 cells by small molecules, qHTS assay (AID 1346978). Further: nearly all actives have a fitted effect of over 15% in size. The method, boiled down: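 Caspase-3/7 induction was measured by Caspase-Glo 3/7 luminescence (30 min, room temperature) after a 17 hr compound exposure of wild-type HepG2 cells seeded at 2,000 per well and pre-incubated 5 hr.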
A short description of test [13]: Caspase-3/7 induction in CHO-K1 cells by small molecules, qHTS cell viability counter screen (AID 1346979). Further: nearly all actives have a fitted effect of over 35% in size. The method, boiled down:
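Following a 5hr settling period, CHO-K1 cells at 1,500 per well received DMSO-dissolved compounds. Cell viability was quantified 16hr later by CellTiter-Fluor fluorescence, measured after 1hr with reagent at 37C.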

Test [14] in a line: Caspase-3/7 induction in CHO-K1 cells by small molecules, qHTS assay (AID 1346980). Further: nearly all actives have a fitted effect of over 15% in size. The method, boiled down:
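Luminescent Caspase-Glo 3/7 read (30min, room temperature) quantified apoptosis induction. Cells were wild-type CHO-K1, treated with compound for 17hr at 37 C and 5% CO2.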

The nature of test [15]: Caspase-3/7 induction in HepG2 cells by small molecules, qHTS cell viability counter screen (AID 1346981). Further: series mostly up to about 92 µM; nearly all actives have a fitted effect of over 30% in size. The method, boiled down: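 Fluorescence read-out of live-cell protease activity (CellTiter-Fluor) after 1 hr with reagent. This was measured in the same wells as the caspase-3/7 luminescence, on HepG2 cells exposed to DMSO-dissolved compounds for 16 hr at 37 C.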
The target of test [16] is Nuclear receptor subfamily 1 group I member 2 (Homo sapiens) (UniProt O75469). In words: Human pregnane X receptor (PXR) small molecule agonists, qHTS assay (AID 1346982). Further: nearly all actives have a fitted effect of over 35% in size. Further: potency means the concentration at half of the fitted maximal effect. The gist of the method: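 HepG2 PXR-Luc reporter line, 5% charcoal-stripped FBS; 5 hr pre-incubation, compound (DMSO) 24 hr at 37 C/5% CO2; ONE-Glo 30 min RT; luminescence read-out.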
Sequence of Nuclear receptor subfamily 1 group I member 2 (Homo sapiens) (O75469 whole entry, looked up): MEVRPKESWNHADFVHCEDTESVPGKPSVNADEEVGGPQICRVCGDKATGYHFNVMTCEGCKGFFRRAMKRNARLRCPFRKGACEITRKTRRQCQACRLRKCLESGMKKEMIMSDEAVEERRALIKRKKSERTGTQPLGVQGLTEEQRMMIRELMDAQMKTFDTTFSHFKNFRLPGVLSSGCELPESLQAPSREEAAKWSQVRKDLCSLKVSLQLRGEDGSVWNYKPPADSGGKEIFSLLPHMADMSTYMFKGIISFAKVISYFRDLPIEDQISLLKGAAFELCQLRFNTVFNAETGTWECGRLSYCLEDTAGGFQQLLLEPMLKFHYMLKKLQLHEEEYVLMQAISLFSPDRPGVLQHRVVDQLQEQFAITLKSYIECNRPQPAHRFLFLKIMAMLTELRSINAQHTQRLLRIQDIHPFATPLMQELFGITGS
Test [17] has as its target Acetylcholinesterase (Homo sapiens) (UniProt P22303). As to the kind of experiment: Acetylcholinesterase (AChE) small molecule antagonists: colormetric cell-based qHTS assay (AID 1347395; calls by dose curve; further: nearly all actives have a fitted effect of over 30% in size). The method, boiled down: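 After overnight attachment at 37 C, SH-SY5Y cells get 30 min compound exposure; detection cocktail (acetylthiocholine, DTNB) then incubates 90 min at 37 C, and absorbance reflects AChE-generated thiocholine.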

The target of test [18] is Nuclear receptor subfamily 1 group I member 2 (Rattus norvegicus) (UniProt Q9R1A7). In words: Rat pregnane X receptor (rPXR) activation by small molecules, qHTS assay (AID 1346983). Further: nearly all actives have a fitted effect of over 20% in size. The note with it: rPXR luciferase reporter cells, One-Glo luminescence, 24 h; hits give high values. The method, boiled down:
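Luminescent readout (One-Glo luciferase, 30 min room temperature) followed 24 hr compound treatment at 37 C of rPXR cells plated 2,000 per well and preincubated 5hr; qHTS format with compounds delivered in DMSO.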

Test [19] addresses Nuclear receptor subfamily 1 group I member 2 (Homo sapiens) (UniProt O75469). As to the kind of experiment: CYP3A4 induction through human pregnane X receptor (PXR) by small molecules, qHTS assay (AID 1346984). Further: nearly all actives have a fitted effect of over 40% in size. The method, boiled down:
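HepG2-derived DPX-2 line carrying PXR plus a CYP3A4-promoter luciferase reporter; cells plated 5 hr, compound-exposed 24 hr at 37C. CYP3A4 activity probed with 3uM (final) Luciferin-IPA for 3hr, then luciferase read after One-Glo.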

Test [20] has the same target. As to the kind of experiment: Human pregnane X receptor (PXR) activation by small molecules, qHTS assay (AID 1346985). Further: nearly all actives have a fitted effect of over 40% in size. The method, boiled down:
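DPX-2 cells (HepG2 co-transfected with a PXR response element and a CYP3A4-promoter luciferase construct) were seeded at 2,000 per well, rested 5 hr at 37C, then exposed to DMSO-dissolved compounds for 24 hr. Activation was read as luciferase luminescence.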

Values without a mark were called inactive. Results filed as inconclusive are left out. Active and inactive are the calls of the source. Unless noted, the call rests on the fitted dose curve; in most records, active means well fitted curve in the direction sought with a large enough effect in the repeat runs; inconclusive means weak or mixed curves; inactive means no such curve, though single readings can be large; an effect the other way counts as inactive or inconclusive.
On the % scale 0 is the no-effect control and ±100 the full control effect.

Sequence of Acetylcholinesterase (Homo sapiens) (P22303 whole entry, looked up): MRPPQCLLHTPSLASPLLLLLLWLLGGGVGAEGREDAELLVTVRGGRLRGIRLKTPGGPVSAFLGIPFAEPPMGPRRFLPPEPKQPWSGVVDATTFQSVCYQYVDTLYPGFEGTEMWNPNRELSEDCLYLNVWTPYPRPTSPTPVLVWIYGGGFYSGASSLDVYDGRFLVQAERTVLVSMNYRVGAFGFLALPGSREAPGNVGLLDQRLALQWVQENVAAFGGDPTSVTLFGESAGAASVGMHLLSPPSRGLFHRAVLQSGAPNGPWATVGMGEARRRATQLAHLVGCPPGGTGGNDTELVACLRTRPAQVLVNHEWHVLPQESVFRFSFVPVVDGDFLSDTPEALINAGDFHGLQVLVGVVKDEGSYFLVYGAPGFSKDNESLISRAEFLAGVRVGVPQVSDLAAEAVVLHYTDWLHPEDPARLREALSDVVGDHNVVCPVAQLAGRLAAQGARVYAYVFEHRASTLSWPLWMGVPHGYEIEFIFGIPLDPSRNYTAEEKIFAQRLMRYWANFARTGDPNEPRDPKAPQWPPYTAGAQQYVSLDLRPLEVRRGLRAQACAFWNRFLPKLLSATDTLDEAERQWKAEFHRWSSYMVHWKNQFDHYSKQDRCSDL
Sequence of Thyrotropin-releasing hormone receptor (Homo sapiens) (P34981 whole entry, looked up): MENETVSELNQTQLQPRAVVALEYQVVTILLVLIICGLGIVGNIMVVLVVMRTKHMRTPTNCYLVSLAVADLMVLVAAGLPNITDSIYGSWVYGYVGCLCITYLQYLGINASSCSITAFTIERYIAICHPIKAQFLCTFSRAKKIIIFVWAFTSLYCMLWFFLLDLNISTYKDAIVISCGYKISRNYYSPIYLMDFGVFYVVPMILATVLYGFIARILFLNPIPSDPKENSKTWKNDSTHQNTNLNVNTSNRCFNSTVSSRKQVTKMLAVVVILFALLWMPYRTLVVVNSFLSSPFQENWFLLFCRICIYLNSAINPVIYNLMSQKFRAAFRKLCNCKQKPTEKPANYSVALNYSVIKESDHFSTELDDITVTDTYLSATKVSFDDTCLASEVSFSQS
Sequence of Nuclear receptor subfamily 1 group I member 2 (Rattus norvegicus) (Q9R1A7 whole entry, looked up): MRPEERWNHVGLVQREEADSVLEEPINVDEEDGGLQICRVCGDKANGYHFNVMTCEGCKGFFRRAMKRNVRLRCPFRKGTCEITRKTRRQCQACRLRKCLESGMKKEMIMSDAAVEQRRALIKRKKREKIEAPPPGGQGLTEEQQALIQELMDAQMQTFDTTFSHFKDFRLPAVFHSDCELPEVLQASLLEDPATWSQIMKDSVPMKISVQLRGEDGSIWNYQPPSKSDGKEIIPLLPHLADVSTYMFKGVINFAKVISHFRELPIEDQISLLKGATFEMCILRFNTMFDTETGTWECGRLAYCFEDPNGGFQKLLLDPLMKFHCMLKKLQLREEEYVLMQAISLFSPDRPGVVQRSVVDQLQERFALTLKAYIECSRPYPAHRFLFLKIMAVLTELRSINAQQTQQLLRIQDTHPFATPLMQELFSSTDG

Take `CC(C)c1ccc(NC(=O)N(C)C)cc1`: the Potency result in test [1], in [2], in test [3], in test [4], in test [5] and in [6] was “inactive” throughout. For the same molecule, the Potency result in [7], in test [9], in [11], in [12], in [13] and in [14] was “inactive” throughout. The Potency result in test [15] and in test [17] was “inactive” throughout. Further, the outcome in test [8] and in test [10] was inactive. Further, the Potency in [16] is 30.6 µM (active).
Regarding `C=CCc1ccc(OC(=O)Cc2ccccc2)c(OC)c1`, the Potency result in test [1], in test [2], in test [3], in test [4], in [5] and in test [6] was “inactive” throughout. In addition, the Potency entry in [7], in [9], in [11], in test [12], in test [13] and in test [14] was “inactive” throughout. Further, the Potency result in [15], in test [16] and in test [17] was “inactive” throughout. Further, the call in test [8] and in test [10] was inactive.
On to `CCOC(=O)C1OC1(C)c1ccccc1` (stereo not given), for which the Potency result in test [1], in [2], in [3], in test [4], in test [5] and in test [6] was “inactive” throughout. For the same molecule, the Potency result in [7], in test [9], in [11], in test [12], in [13] and in test [14] was “inactive” each time. Besides, the Potency entry in test [15], in test [16] and in [17] was “inactive” each time. For the same molecule, the result in [8] and in test [10] was inactive.
For the molecule `CCCCCCCCCCCCCCCl`, the Potency result in [1], in test [2], in [3], in test [4], in [5] and in test [6] was “inactive” in each case. For the same molecule, the Potency result in test [7], in test [9], in [11], in test [12], in test [13] and in test [14] was “inactive” throughout. The Potency entry in test [15] and in test [17] was “inactive” in each case. Moreover, the molecule was called inactive in test [8] and in test [10]. Also, the Potency in test [16] is 61.4 µM (active).
For the molecule `COc1ccccc1N1CCNCC1`, the Potency result in test [1], in [2], in [3], in [4], in test [5] and in test [6] was “inactive” each time. Moreover, the Potency result in [7], in test [9], in test [11], in test [12], in test [13] and in test [14] was “inactive” in each case. Besides, the Potency result in test [15], in [16] and in test [20] was “inactive” each time. In addition, the outcome in test [10] and in [19] was inactive. Also, the max activation in test [18] was -3.01%.
For the molecule `Nc1ccc2c(c1)Cc1ccccc1-2`, the Potency entry in test [1], in [2], in [4], in test [5], in test [6] and in [7] was “inactive” in each case. The Potency entry in test [9], in test [11], in test [12], in [13], in test [14] and in test [15] was “inactive” each time. Besides, the Potency entry in [17] was “inactive”. Further, the Potency in test [3] is 6.08 µM (active); in test [16] it was 27.1 µM (active). The call in [8] and in [10] was inactive.
In the case of `CCCCC#N`, the Potency result in test [1], in test [2], in [3], in [4], in test [5] and in test [6] was “inactive” throughout. The Potency entry in test [7], in test [9], in [11], in test [12], in [13] and in test [14] was “inactive” each time. Further, the Potency result in test [15], in test [16] and in test [17] was “inactive” throughout. The result in test [10] was inactive.
Turning to `CC(C)OC(=O)Cc1ccccc1`, the Potency entry in [1], in [2], in [3], in [4], in test [5] and in [6] was “inactive” each time. Further, the Potency entry in test [7], in test [9], in test [11], in [12], in [13] and in test [14] was “inactive” in each case. Further, the Potency result in [15], in test [16] and in test [17] was “inactive” in each case. The call in test [10] was inactive.

(Values after PubChem BioAssay (Tox21).)
